Several values for one entry are separate records, joined by “and”; a condition that tells them apart may be missing. Equal entries are not always repeated. The whole screen tested about 5,500 compounds, of which about 2,000 (36%) were called active. About 18% were inconclusive and are not listed. No stated cut-off is given here; in the data, active means normalized growth mostly below about 0.91 (no sharp cut-off); inconclusive means no clear call, values can overlap the other calls; inactive means mostly above about 0.92. The list shows a part of the results.
Assay: chemical genetic growth profiling, strain panel (AID 1159580);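 further: tested at 20 µM; growth read once vehicle control cultures reached saturation at 30 °C; 1 = growth at the plate median or of vehicle wells; lower values mean less growth of the strain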
Conditions: S. cerevisiae deletion strains, growth OD

Measured: normalized growth

Cc1ccc(O)cc1
inactive: locus YAL013W, strain DEP1, hits give low values 1.02 | locus YAL021C, strain ccr4, hits give low values 1.04 | locus YAL026C, strain drs2, hits give low values 1.03 | locus YAL030W, strain snc1, hits give low values 1.02 | locus YBL061C, strain skt5, hits give low values 1.02 | locus YBR009C, strain hhf1, hits give low values 1.03 | locus YBR021W, strain FUR4, hits give low values 1.07 | locus YBR023C, strain chs3, hits give low values 1.02 | locus YBR171W, strain sec66, hits give low values 1.02 | locus YBR229C, strain ROT2, hits give low values 1.02 | locus YBR231C, strain swc5, hits give low values 0.992 | locus YBR279W, strain paf1, hits give low values 1.02 | locus YCL011C, strain gbp2, hits give low values 1.02 | locus YCL016C, strain dcc1, hits give low values 1.01 | locus YCL029C, strain bik1, hits give low values 0.985 | locus YCL061C, strain MRC1, hits give low values 1.02 | locus YCL069W, strain vba3, hits give low values 1.02 | locus YCR088W, strain abp1, hits give low values 1.01 | locus YDL005C, strain med2, hits give low values 1.03 | locus YDL035C, strain GPR1, hits give low values 1.01 | locus YDL040C, strain nat1, hits give low values 1.01 | locus YDL074C, strain BRE1, hits give low values 1.03 | locus YDL101C, strain DUN1, hits give low values 1.03 | locus YDL134C, strain PPH21, hits give low values 1.05 | locus YDL185W, strain tfp1, hits give low values 0.99 | locus YDL192W, strain arf1, hits give low values 1.04 | locus YDR001C, strain nth1, hits give low values 1.02 | locus YDR069C, strain doa4, hits give low values 1.04 | locus YDR101C, strain arx1, hits give low values 0.98 | locus YDR137W, strain rgp1, hits give low values 1.04 | locus YDR159W, strain sac3, hits give low values 1 | locus YDR162C, strain NBP2, hits give low values 1.03 | locus YDR195W, strain ref2 1.01 | locus YDR297W, strain sur2, hits give low values 1.03 | locus YDR318W, strain mcm21, hits give low values 1.01 | locus YDR334W, strain swr1, hits give low values 1.02 | locus YDR335W, strain msn5, hits give low values 1.02 | locus YDR388W, hits give low values 1.02 | locus YDR392W, strain spt3, hits give low values 0.916 | locus YDR502C, strain sam2, hits give low values 0.979 | locus YEL003W, strain gim4, hits give low values 1.01 | locus YEL037C, strain rad23, hits give low values 1.01 | locus YEL061C, strain CIN8 (second series), hits give low values 1.01 | locus YEL061C, strain CIN8, hits give low values 1.02 | locus YER015W, strain faa2, hits give low values 1.01 | locus YER016W, strain bim1, hits give low values 1.01 | locus YER110C, hits give low values 0.991 | locus YER111C, strain swi4, hits give low values 1.01 | locus YER155C, strain BEM2 (second series), hits give low values 1.03 | locus YER155C, strain BEM2, hits give low values 1.02 | locus YER167W, strain BCK2, hits give low values 1.03 | locus YFR010W, strain ubp6, hits give low values 1.02 | locus YGL078C, strain dbp3, hits give low values 0.989 | locus YGL086W, strain mad1, hits give low values 1.01 | locus YGL167C, strain pmr1, hits give low values 1.01 | locus YGL173C, strain kem1, hits give low values 1.04 | locus YGL227W, strain vid30, hits give low values 1.02 | locus YGL240W, strain doc1, hits give low values 1.02 | locus YGL248W, strain PDE1, hits give low values 1.07 | locus YGL253W, strain hxk2, hits give low values 1.03 | locus YGR135W, strain pre9, hits give low values 1.01 | locus YGR229C, strain SMI1, hits give low values 1.04 | locus YGR252W, strain gcn5, hits give low values 0.966 | locus YHR013C, strain ard1, hits give low values 1.02 | locus YHR027C, strain rpn1, hits give low values 1.02 | locus YHR030C, strain SLT2, hits give low values 1.03 and 1 | locus YHR079C, strain IRE1 (second series), hits give low values 1.01 | locus YHR079C, strain IRE1, hits give low values 1 | locus YHR094C, strain hxt1, hits give low values 0.99 | locus YHR129C, strain ARP1, hits give low values 1.03 | locus YHR142W, strain chs7, hits give low values 1.03 | locus YHR200W, strain rpn10, hits give low values 1.01 | locus YIL066C, strain RNR3, hits give low values 1.06 | locus YIL073C, strain SPO22, hits give low values 1.03 | locus YIL125W, strain kgd1, hits give low values 0.994 | locus YIR030C, strain dcg1, hits give low values 1.01 | locus YJL092W, strain hpr5, hits give low values 1.02 | locus YJL095W, strain BCK1 (second series), hits give low values 1.01 | locus YJL095W, strain BCK1, hits give low values 1.07 and 1.02 | locus YJL115W, strain asf1, hits give low values 1.01 | locus YJL129C, strain trk1, hits give low values 1.01 | locus YJL134W, strain LCB3, hits give low values 1.02 | locus YJL154C, strain vps35, hits give low values 1.03 | locus YJL164C, strain tpk1, hits give low values 1.02 | locus YJL166W, strain qcr8, hits give low values 1.02 | locus YJL168C, strain set2, hits give low values 0.994 | locus YJL187C, strain SWE1 (second series), hits give low values 1.04 | locus YJR043C, strain POL32, hits give low values 1.01 | locus YJR066W, strain TOR1, hits give low values 0.987 | locus YKL009W, strain mrt4, hits give low values 1.01 | locus YKL068W, hits give low values 1 | locus YKL085W, strain MDH1 (second series), hits give low values 1 | locus YKL085W, strain MDH1, hits give low values 1 | locus YKL160W, strain elf1, hits give low values 1.01 | locus YKR001C, strain vps1, hits give low values 0.998 | locus YKR026C, strain gcn3, hits give low values 1.02 | locus YKR091W, strain srl3, hits give low values 1.02 | locus YLL001W, strain dnm1, hits give low values 0.984 | locus YLL026W, hits give low values 1.01 | locus YLL041C, strain sdh2, hits give low values 1.02 | locus YLR027C, strain aat2, hits give low values 1.03 | locus YLR039C, strain RIC1, hits give low values 1.05 | locus YLR058C, strain SHM2, hits give low values 1.04 | locus YLR102C, strain apc9, hits give low values 0.993 | locus YLR113W, strain HOG1, hits give low values 1.01 | locus YLR221C, strain rsa3, hits give low values 1.03 | locus YLR258W, strain gsy2, hits give low values 1.01 | locus YLR262C, strain YPT6 (second series), hits give low values 1.04 | locus YLR262C, strain YPT6, hits give low values 1.07 | locus YLR268W, strain sec22, hits give low values 0.998 | locus YLR320W, strain mms22, hits give low values 1.02 | locus YLR330W, strain CHS5, hits give low values 1.03 | locus YLR342W, strain FKS1 (second series), hits give low values 1.08 | locus YLR342W, strain FKS1, hits give low values 1.02 | locus YLR357W, strain rsc2, hits give low values 1.01 | locus YLR370C, strain arc18, hits give low values 1.01 | locus YLR371W, strain rom2, hits give low values 1.02 | locus YLR384C, strain iki3, hits give low values 1.02 | locus YLR418C, strain cdc73, hits give low values 1.04 | locus YML016C, strain PPZ1, hits give low values 1.04 | locus YML032C, strain rad52, hits give low values 1 | locus YML120C, strain ndi1, hits give low values 1.01 | locus YML124C, strain tub3, hits give low values 0.999 | locus YMR058W, strain fet3, hits give low values 1.03 | locus YMR078C, strain ctf18, hits give low values 1 | locus YMR125W, strain sto1, hits give low values 1.03 | locus YMR129W, hits give low values 1.01 | locus YMR205C, strain PFK2, hits give low values 1.03 | locus YMR223W, strain ubp8, hits give low values 1.02 | locus YMR231W, strain pep5, hits give low values 1.02 | locus YMR263W, strain SAP30, hits give low values 1.02 | locus YMR307W, strain GAS1, hits give low values 1.13 | locus YNL067W, strain RPL9B, hits give low values 1.02 | locus YNL071W, strain lat1, hits give low values 1.02 | locus YNL128W, strain TEP1, hits give low values 1.02 | locus YNL183C, strain NPR1, hits give low values 0.951 | locus YNL209W, strain ssb2, hits give low values 1.01 | locus YNL233W, strain BNI4, hits give low values 1.05 | locus YNL248C, strain rpa49, hits give low values 1.03 | locus YNL250W, strain rad50, hits give low values 0.996 | locus YNL271C, strain bni1, hits give low values 0.994 | locus YNL298W, strain CLA4, hits give low values 1 | locus YNL307C, strain MCK1, hits give low values 1.01 | locus YNL322C, strain KRE1 (second series), hits give low values 1.02 | locus YNR049C, strain mso1, hits give low values 1.02 | locus YNR052C, strain pop2, hits give low values 0.997 | locus YOL006C, strain TOP1, hits give low values 1.01 | locus YOL012C, strain htz1 1.54 | locus YOL147C, strain pex11, hits give low values 1.01 | locus YOR001W, strain rrp6, hits give low values 0.984 | locus YOR061W, strain CKA2, hits give low values 1.02 | locus YOR069W, strain VPS5, hits give low values 1.02 | locus YOR070C, strain gyp1, hits give low values 1.01 | locus YOR080W, strain dia2, hits give low values 1.01 | locus YOR083W, strain WHI5, hits give low values 1.01 | locus YOR106W, strain vam3, hits give low values 1.01 | locus YOR136W, strain idh2, hits give low values 0.99 | locus YOR144C, strain elg1, hits give low values 0.999 | locus YOR184W, strain ser1, hits give low values 1.02 | locus YOR231W, strain MKK1, hits give low values 0.993 | locus YOR265W, strain rbl2, hits give low values 1.03 | locus YOR270C, strain vph1, hits give low values 1.08 | locus YOR290C, strain snf2, hits give low values 1.02 | locus YOR316C, strain cot1, hits give low values 0.999 | locus YPL051W, strain arl3, hits give low values 1.01 | locus YPL055C, strain LGE1, hits give low values 1.05 | locus YPL078C, strain atp4, hits give low values 1.02 | locus YPL106C, strain sse1, hits give low values 1.01 | locus YPL240C, strain hsp82, hits give low values 1.01 | locus YPL241C, strain CIN2, hits give low values 1.01 | locus YPL256C, strain CLN2, hits give low values 1.03 | locus YPR119W, strain clb2, hits give low values 0.995 | locus YPR141C, strain kar3, hits give low values 1 | locus YPR163C, strain tif3, hits give low values 1 | locus YPR167C, strain met16, hits give low values 1.02 | strain wtn01, hits give low values 1.03

Reference: PubChem BioAssay AID1159580 (chemical genetic matrix, 2015)
